# According to PubChem BioAssay (NCATS):
# Records with an inconclusive call do not appear. Active and inactive are the calls of the source. Calls follow the shape of the dose curve; as a rule, active = well fitted curve in the direction sought with a large enough effect; inconclusive = small, poorly fitted or top-dose-only effect, or another doubt; inactive = no such curve, though single readings can be large; an effect the other way counts as inactive or inconclusive.
# Assay: qHTS of pediatric cancer cell lines to identify multiple opportunities for drug repurposing: Primary screen for SK-N-MC cells (AID 1347093); also: potency is read from the fitted curve at half-maximal effect;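 as to activity change, negative = cytotoxic: plate controls were DMSO neutral control for no effect and bortezomib for full effect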
# Details: SK-N-MC viability, CellTiter-Glo luminescence, 48 h; series mostly up to 46 µM; activity change, negative = cytotoxic: at the top concentration
# Outline: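 Metabolically active cells were quantified by ATP-dependent luminescence (CellTiter-Glo, 15 min at room temperature) following 48 h treatment. Cells had been plated at 500-1,000 per well and settled for 5 h beforehand.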
Structure (SMILES),"activity change, negative = cytotoxic",Potency
OCCCc1ccccc1,7.42% (inactive),
CN1CCC(N(Cc2cccs2)c2ccccc2)CC1,,26.6 µM (active)
O=c1[nH]c2ccccc2c(=O)n1CCCl,-14.4% (inactive),
CCCCCC1Nc2cc(C(F)(F)F)c(S(N)(=O)=O)cc2S(=O)(=O)N1 (stereo unspecified),-10.1% (inactive),
CCCC(=O)O[C@]1(C(=O)COC(=O)CC)CC[C@H]2[C@@H]3CCC4=CC(=O)CC[C@]4(C)[C@H]3[C@@H](O)C[C@@]21C,1.94% [at 16.1 µM] (inactive),
CC(C)C(=O)Nc1cccc(C(F)(F)F)c1,14.9% (inactive),
OC1(c2ccc(Cl)cc2)CCNCC1,-13.6% (inactive),
Cc1cccc(C)c1NC(=O)c1ccc(N)cc1,-4.05% (inactive),
CCOc1c(N2CCOCC2)cnn(C)c1=O,-9.56% (inactive),
CCOc1ncc(F)c(=O)[nH]1,9.2% (inactive),
O=C(OCC(COC(=O)c1cccnc1)(COC(=O)c1cccnc1)COC(=O)c1cccnc1)c1cccnc1,-5.02% (inactive),
CC(=O)Nc1c(I)c(NC(C)=O)c(I)c(C(=O)O)c1I,-2.52% (inactive),
C=CC[N+]1([C@H]2C[C@H]3[C@@H]4CC[C@H]5C[C@H](OC(C)=O)[C@@H](N6CCCCC6)C[C@]5(C)[C@H]4CC[C@]3(C)[C@H]2OC(=O)CC)CCCCC1,21.4% (inactive),
OC1(c2ccc(Cl)c(C(F)(F)F)c2)CCN(CCCC(c2ccc(F)cc2)c2ccc(F)cc2)CC1,,6.68 µM (active)
COC(=O)/C=C(/C)N,12.5% (inactive),
Nc1nc2ccccc2n1Cc1ccc(F)cc1,-10.9% (inactive),
OCc1c[nH]c2ccccc12,,21.7 µM (active)
CCCc1ccc(OCC(=O)N2CCN(C(=O)COc3ccc(CCC)cc3OC)CC2)c(OC)c1,-19.4% (inactive),
CCC(=O)O[C@]1(C(=O)COC)[C@@H](C)C[C@H]2[C@@H]3CCC4=CC(=O)C=C[C@]4(C)C3(F)[C@@H](O)C[C@@]21C (stereo partly specified),4.27% (inactive),
CN(C)C(=O)CNC(=O)Cc1ccccc1,-27.2% (inactive),
CCCCNc1ccc(C(=O)OCCN(CC)CC)cc1,-7% (inactive),
O=C1CCCc2c(O)cccc21,3.65% (inactive),
CC(Oc1c(Cl)cccc1Cl)C1=NCCN1 (stereo unspecified),-4.36% (inactive),
CC(C)(C)C(O)/C=C/c1ccc2c(c1)OCO2 (stereo unspecified),14.6% (inactive),
COC(=O)c1cc(S(N)(=O)=O)ccc1OC,5.99% (inactive),
Nc1ccc([N+](=O)[O-])c(C(F)(F)F)c1,-6.44% (inactive),
C/C=C(/C(=C/C)c1ccc(OC(C)=O)cc1)c1ccc(OC(C)=O)cc1,,5.31 µM (active)

# Assay: qHTS of pediatric cancer cell lines to identify multiple opportunities for drug repurposing: Primary screen for BT-37 cells (AID 1347094); also: potency is read from the fitted curve at half-maximal effect;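 as to activity change, negative = cytotoxic: plate controls were DMSO for no effect and bortezomib for full effect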
# Details: BT-37 viability, CellTiter-Glo luminescence, 48 h; series mostly up to 57.3 µM; activity change, negative = cytotoxic: at the top concentration
# Outline: (§1)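 Readout: CellTiter-Glo luminescence, 48 h treatment. Controls DMSO (neutral) and bortezomib 2.3 µM final (positive). Potency and efficacy taken from primary-screen concentration-response curves.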
Structure (SMILES),Potency,"activity change, negative = cytotoxic"
CC(C)=CCNc1ncnc2c1ncn2[C@@H]1O[C@H](CO)[C@@H](O)[C@H]1O,6.17 µM (active),
CCC1=C[C@@H]2CN(C1)Cc1c([nH]c3ccccc13)[C@@](C(=O)OC)(c1cc3c(cc1OC)N(C)[C@H]1[C@@](O)(C(=O)OC)[C@H](OC(C)=O)[C@]4(CC)C=CCN5CC[C@]31[C@@H]54)C2,0.0276 µM (active),
COc1cc2c(cc1OC)CN(C(=O)[C@H](C)N[C@@H](CCc1ccccc1)C(=O)O)[C@H](C(=O)O)C2,,6.97% (inactive)
O=C(O)[C@@H](O)[C@H](O)[C@H](O)[C@@H](O)C(=O)O,,14.2% (inactive)
O=C(Nc1ccc(S(=O)(=O)N2CCOCC2)cc1)c1cc(Cl)ccc1NS(=O)(=O)c1ccc(Cl)s1,,-1.26% (inactive)
C[C@]12CCC(=O)C=C1CC[C@@H]1[C@@H]2[C@@H](O)C[C@@]2(C)[C@H]1CC[C@]2(O)C(=O)COC(=O)CCC(=O)O,,11.8% (inactive)
CCc1cc2cc(OC)c(OC)cc2c(Cc2ccccc2)n1,,-10.2% (inactive)
CCCCCCCCCCCCCCCCCCNC(=O)OC1CCN(C(=O)OC[C@H](COC(=O)N(Cc2cccc[n+]2CC)C(=O)c2ccccc2OC)OC)CC1,21.9 µM (active),
CCCCCC1Nc2cc(C(F)(F)F)c(S(N)(=O)=O)cc2S(=O)(=O)N1 (stereo unspecified),,-5.45% (inactive)
Cc1cccc(C)c1NC(=O)c1ccc(N)cc1,,6.67% (inactive)
CCOc1ncc(F)c(=O)[nH]1,,8.6% (inactive)
O=C(OCC(COC(=O)c1cccnc1)(COC(=O)c1cccnc1)COC(=O)c1cccnc1)c1cccnc1,,-2.97% (inactive)
OC1(c2ccc(Cl)c(C(F)(F)F)c2)CCN(CCCC(c2ccc(F)cc2)c2ccc(F)cc2)CC1,11 µM (active),
Nc1nc2ccccc2n1Cc1ccc(F)cc1,,-9.07% (inactive)
OCc1c[nH]c2ccccc12,,-17.1% [at 116 µM] (inactive)
CCCc1ccc(OCC(=O)N2CCN(C(=O)COc3ccc(CCC)cc3OC)CC2)c(OC)c1,,14.5% (inactive)
CCC(=O)O[C@]1(C(=O)COC)[C@@H](C)C[C@H]2[C@@H]3CCC4=CC(=O)C=C[C@]4(C)C3(F)[C@@H](O)C[C@@]21C (stereo partly specified),,17.8% (inactive)
CCCCNc1ccc(C(=O)OCCN(CC)CC)cc1,,-8.59% (inactive)
CC(Oc1c(Cl)cccc1Cl)C1=NCCN1 (stereo unspecified),,0.792% (inactive)
CC(C)(C)C(O)/C=C/c1ccc2c(c1)OCO2 (stereo unspecified),,7.92% (inactive)
Nc1ccc([N+](=O)[O-])c(C(F)(F)F)c1,,6.2% (inactive)
C/C=C(/C(=C/C)c1ccc(OC(C)=O)cc1)c1ccc(OC(C)=O)cc1,,-16.6% (inactive)

# Assay: qHTS of pediatric cancer cell lines to identify multiple opportunities for drug repurposing: Primary screen for NB-EBc1 cells (AID 1347095);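 also: plate controls were DMSO neutral control for no effect and bortezomib for full effect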
# Details: NB-EBc1 neuroblastoma viability, CellTiter-Glo luminescence, 48 h; series mostly up to 46 µM; activity change, negative = cytotoxic: at the top concentration
# Outline: as §1
row,Structure (SMILES),"activity change, negative = cytotoxic"
1,CC(=O)OCC(=O)Nc1cc(C#N)cc(NC(=O)COC(C)=O)c1Cl,30.5% (inactive)
2,CC1(C)S[C@@H]2[C@H](NC(=O)C(c3ccccc3)S(=O)(=O)O)C(=O)N2[C@H]1C(=O)O (stereo partly specified),8.31% (inactive)
3,CC(=O)Nc1ccc(S(=O)(=O)Nc2cc(C)on2)cc1,14.2% (inactive)
4,CCNC(=O)NCCCOc1cccc(CN2CCCCC2)c1,-1.4% (inactive)
5,OCCCc1ccccc1,19.1% (inactive)
6,CN1CCC(N(Cc2cccs2)c2ccccc2)CC1,-5.37% (inactive)
7,O=c1[nH]c2ccccc2c(=O)n1CCCl,1.73% (inactive)
8,CCCC(=O)O[C@]1(C(=O)COC(=O)CC)CC[C@H]2[C@@H]3CCC4=CC(=O)CC[C@]4(C)[C@H]3[C@@H](O)C[C@@]21C,26.9% [at 16.1 µM] (inactive)
9,CC(C)C(=O)Nc1cccc(C(F)(F)F)c1,22.7% (inactive)
10,OC1(c2ccc(Cl)cc2)CCNCC1,7.39% (inactive)
11,CCOc1c(N2CCOCC2)cnn(C)c1=O,32% (inactive)
12,CC(=O)Nc1c(I)c(NC(C)=O)c(I)c(C(=O)O)c1I,-4.58% (inactive)
13,C=CC[N+]1([C@H]2C[C@H]3[C@@H]4CC[C@H]5C[C@H](OC(C)=O)[C@@H](N6CCCCC6)C[C@]5(C)[C@H]4CC[C@]3(C)[C@H]2OC(=O)CC)CCCCC1,37.8% (inactive)
14,COC(=O)/C=C(/C)N,19.3% (inactive)
15,CN(C)C(=O)CNC(=O)Cc1ccccc1,-3.6% (inactive)
16,O=C1CCCc2c(O)cccc21,13.4% (inactive)
17,COC(=O)c1cc(S(N)(=O)=O)ccc1OC,10.9% (inactive)
